# Measured values as given in PubChem BioAssay AID1259415 (National Center for Advancing Translational Sciences (NCATS), 2018).
# “And” between values parts separate entries of the source, which are not always exact repeats. Identical values can stand only once. The campaign covered roughly 410,000 compounds. About 18,000 (4.4%) were called active. Another 7% or so got no clear call; they are omitted. Rule as the data show it: active = activity change below about -60%; inconclusive = no clear call, values can overlap the other calls; inactive = above about -39%. The sample as a whole holds a higher share of actives than the screen did. Some structures have more than one record in an assay (separate samples or runs), and their calls can disagree.
# Test: qHTS Assay for inhibitors of the human cytomegalovirus (HCMV)
# Conditions: HFF cells, HCMV-luciferase reporter, 72 h; at 57.5 µM; stronger effect = lower value
# Outline: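 Compounds were evaluated in HFFs infected with an HCMV luciferase reporter virus (MOI 1 PFU/cell). Luciferase in lysates collected 72 h post infection served as the replication measure.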
# % is scaled to controls: 0 for no effect and ±100 for the full control effect.
row,SMILES,"activity change, negative = inhibition"
1,COC(C(=O)Nc1ccc(S(=O)(=O)Nc2ccc(C)c(C)c2)cc1)c1ccccc1 (stereo not drawn),-97.3% (active)
2,C[C@@H]1CN([C@H](C)CO)C(=O)CCCn2cc(nn2)CO[C@H]1CN(C)C(=O)Nc1ccc(N2CCCCC2)cc1,5.98% (inactive)
3,O=C(CCS(=O)(=O)c1cc(Br)cc2c1N(C(=O)C1CC1)CC2)Nc1ccc(Br)cc1F,-5.42% (inactive)
4,CCCCC(=O)NNC(=S)NC(=O)C(c1ccccc1)c1ccccc1,-31.6% (inactive)
5,Cn1c(/C(C#N)=C2/CCCCCN2)nc2ccccc21,-40% (inactive)
6,CC(C)C(C(=O)NC(C)(C)CC(C)(C)C)N1C(=O)C(=O)c2ccccc21 (stereo not drawn),229% (inactive)
7,CCN1CCC(O)(/C=C/c2ccc(C)cc2)C(C(=O)/C=C/c2ccc(C)cc2)C1 (stereo not drawn),-101% (active)
8,CCN(C(=O)CN1CCN(Cc2ccccc2)CC1)c1c(N)n(Cc2ccccc2)c(=O)[nH]c1=O,3.73% (inactive)
9,COc1ccccc1Oc1ccc(S(=O)(=O)Nc2cccnc2)cc1,-79.4% (active)
10,CCOC(=O)C1=C(c2ccccc2)O/C(=C(/C(=O)OC)C(F)(F)F)S1,34.3% (inactive)
11,COC(=O)[C@@]1(C#N)CC(=O)N([C@@H](C)c2ccccc2)[C@H]1c1ccccc1,-35.4% (inactive)
12,Cc1cccc(NC(=O)N2CCN(C)c3ncccc32)c1C,12% (inactive)
13,Cc1ccc(CS(=O)(=O)CCC(=O)NC2CC2)cc1,-21.8% (inactive)
14,COC(=O)c1ccccc1NC(=O)Cn1c(=O)cc(C)c2c(C)nn(-c3cccc(Cl)c3C)c21,-6.78% (inactive)
15,Cc1cc(C)c2oc(C(=O)Nc3ccc(S(=O)(=O)N4CCCCCC4)cc3)cc(=O)c2c1,-9.78% (inactive)
16,CCN(CC(=O)Nc1c(F)cccc1F)C(=O)c1ccc(S(=O)(=O)N2CCCCC2)cc1,-16.4% (inactive)
17,COc1cc(OC)cc(-c2nc3nc(C)c(CCC(=O)Nc4ccccc4)c(C)n3n2)c1,4.64% (inactive)
18,COc1ccccc1C(=O)N1O[C@]23C=C[C@]14C[C@@H](O)CC[C@]4(C)C2CC[C@]1(C)[C@@H]([C@H](C)/C=C/[C@H](C)C(C)C)CC[C@H]13 (stereo partly drawn),27.5% (inactive)
19,CC(C)CC1NC(=O)c2cc(Cl)ccc2-n2c1nc1ccccc1c2=O (stereo not drawn),-99.6% (active)
20,COc1cc(OC)c(NC(=O)c2nc(-c3ccncc3)no2)cc1Cl,-9.36% (inactive)
21,CC1Cc2ccccc2N1S(=O)(=O)c1cccc(C(=O)NCC(c2ccco2)N2CCCC2)c1 (stereo not drawn),-24% (inactive)
22,CCN(CCCNC(=O)c1cc2c(=O)n(CC)c3ccccc3c2s1)Cc1ccccc1,-82.5% (active)
23,Cc1coc2cc3oc(=O)c(CCC(=O)O)c(C)c3cc12,-38.4% (inactive)
24,CN1C(=O)c2ccccc2Sc2ccc(NC(=O)Cc3ccc(Cl)cc3)cc21,-23.7% (inactive)

row,SMILES,"activity change, negative = inhibition"
1,CSCC[C@H](NC(=O)N1CCn2c1nc1ccccc12)C(=O)NC1CCCCC1,-35.1% (inactive)
2,NN=C(NN=Cc1ccccc1)c1ccccc1,49.5% (inactive)
3,CCOc1ccc(NC(=O)CSc2c3c(nc4ccccc24)CCCC3)cc1,-11.9% (inactive)
4,Cc1cccc(N2CCN(C(=O)Cn3ncc4c5ccccc5n(C)c4c3=O)CC2C)c1 (stereo not drawn),17.6% (inactive)
5,CCOC(=O)c1c(NC(=O)/C=C/c2ccc(OC)cc2)sc2c1CCC(C)C2 (stereo not drawn),-22.4% (inactive)
6,CCOC(=O)c1ccc(NC(=O)C2CC(=O)N(c3ccc(C(C)C)cc3)C2)cc1 (stereo not drawn),46.5% (inactive)
7,CC(C)Cn1c(=O)c2ccccc2n2c(-c3cccc(Cl)c3)nnc12,2.19% (inactive)
8,Cc1nc(NC(CC(C)C)C(=O)O)c2nc(C)oc2n1 (stereo not drawn),-6.81% (inactive)
9,CCCc1nc(SCC(=O)N2CCCC2)c2c(=O)n(C)c(=O)n(C)c2n1,-70.5% (active)
10,COc1ccc(CCn2cc3c(c2-c2ccc(Br)cc2)c(=O)n(C)c(=O)n3C)cc1OC,15.4% (inactive)
11,Cc1ccc(Cn2c(CCCNC(=O)C3CCCCC3)nc3ccccc32)cc1,-11.7% (inactive)
12,CC(=O)Nc1ccc(NC(=O)CCCNC(=O)c2ccc(Cl)cc2)cc1,-21.3% (inactive)
13,COc1ccccc1C(=O)NCCC(=O)N(C)Cc1cccnc1,0% (inactive)
14,O=C(Nc1nnc(C2COc3ccccc3O2)o1)c1ccc(F)cc1 (stereo not drawn),-81.3% (active)
15,O=C(CCNc1n[nH]c(=O)[nH]c1=O)N/N=C\c1ccc(Br)cc1,0% (inactive)
16,COc1ccccc1C(=O)Nc1c(C(=O)Nc2ccc(C)cc2)oc2ccccc12,14.6% (inactive)
17,Cc1noc(/C=C/N(C)C)c1S(=O)(=O)N1CCCC(C(=O)Nc2cccc(F)c2)C1 (stereo not drawn),4.81% (inactive)
18,NS(=O)(=O)c1ccc(CCNc2nc(C(F)(F)F)nc3ccccc23)cc1,-68.6% (active)
19,CC(C)(C)OC(=O)C[C@H]1C/C=C\C[C@@H](CC(=O)N[C@H](CO)Cc2ccccc2)C(=O)NC[C@@H](c2ccccc2)OC1=O,-8.79% (inactive)
20,COc1cc(NC(=O)c2ccccc2NS(=O)(=O)c2ccc(Cl)s2)cc(OC)c1,-99.7% (active)
21,COc1ccc(NC(=O)C2CCC(CNS(=O)(=O)c3csc(C(N)=O)c3)CC2)cc1OC (stereo not drawn),-65.3% (active)
22,COc1cccc(CNC(=O)C2CCCN(c3ncnc4c3nc3n4CCCCC3)C2)c1 (stereo not drawn),-15.7% (inactive)
23,CCCCCn1c(=O)[nH]c2cc(C(=O)Nc3ccc(F)cc3)ccc2c1=O,3.61% (inactive)
24,COc1cccc(NC(=O)COC(=O)c2ccc3ccccc3n2)c1,78.4% (inactive)

row,SMILES,"activity change, negative = inhibition"
1,O=C(c1cccc(Cl)c1)N1CCN(CCc2ccncc2)CC1,14.9% (inactive)
2,CN(CC(=O)NCCN1CCOCC1)S(=O)(=O)c1ccc(F)cc1,-13.5% (inactive)
3,O=C(Oc1cccc(C(=S)N2CCOCC2)c1)c1cccc(Cl)c1,-4.94% (inactive)
4,OC[C@@H]1CN(C2CCCC2)C[C@H](n2cnc3c(NC4CCC4)ncnc32)O1,-6.08% (inactive)
5,C=C1C(=O)[C@]23C[C@H]1CCC2[C@@]1(C)C(C[C@@H]3O)[C@](C)(C(=O)O)CC[C@@H]1O (stereo partly drawn),-81.2% (active)
6,O=c1c2ccccc2nc2n1C(CSc1ccc(Cl)cc1)CN2 (stereo not drawn),59.6% (inactive)
7,COc1ccc(C(C)=O)cc1COc1ccc(Cl)c(C)c1,-1.3% (inactive)
8,CCOC(=O)c1ccc(NC(=O)CC2C(=O)N(c3ccccc3)C(=O)N2Cc2cccs2)cc1 (stereo not drawn),16.8% (inactive)
9,CCC(CC)C(=O)N1CCc2cc(OC)c(OC)cc2C1COc1ccc(F)cc1 (stereo not drawn),-15.5% (inactive)
10,CCOc1ccccc1OCCCNCc1ccccc1,-10.8% (inactive)
11,O=C(NCCN1CCN(Cc2ccccc2)CC1)c1cc2c(=O)[nH]c3ccccc3c2s1,-8.01% (inactive)
12,CCOC(=O)c1ccc(NC(=O)c2nc(SCc3ccc(F)cc3)ncc2Cl)cc1,13.6% (inactive)
13,CC(C)(CNC(=O)Cc1ccc(Cl)cc1Cl)N1CCOCC1,-8.38% (inactive)
14,COc1ccccc1NS(=O)(=O)c1ccc(C)c(C(=O)NCC(c2ccco2)N(C)C)c1 (stereo not drawn),-6.15% (inactive)
15,N#C/C(=C(/O)COC(=O)COc1ccc(Cl)cc1)c1nc2ccccc2[nH]1,-101% (active)
16,COc1ccccc1-c1ccnc2[nH]n(-c3ccccc3)c(=O)c12,-8.55% (inactive)
17,COc1ccc(C(=O)c2oc3ccccc3c2NC(=O)COc2cccc(C)c2)cc1,9.86% (inactive)
18,CC1(c2cccc([N+](=O)[O-])c2)CC(C)(C)N(C(=O)c2ccccc2)c2ccccc21 (stereo not drawn),-23.1% (inactive)
19,CCOC(=O)/C(=C\c1ccc([N+](=O)[O-])cc1)C(=O)c1cc(C(C)=O)c(Nc2ccccc2)s1,-106% (active)
20,COc1ccc(-c2ccc(=O)n(CC(=O)Nc3ccc(Br)cc3F)n2)cc1,-10.5% (inactive)
21,CSc1nc(-c2ccc(F)cc2)nc2c1Cc1c(CO)cnc(C)c1O2,4.76% (inactive)
22,Cc1nc2ccc(S(=O)(=O)NC(C(=O)NCc3ccccc3Cl)C(C)C)cc2s1 (stereo not drawn),-12.9% (inactive)
23,COc1cccc(NC(=O)CSC2=Nc3ccccc3C3=NC(CC(=O)NC4CCCCC4)C(=O)N23)c1 (stereo not drawn),14% (inactive)
24,COc1ccccc1CNC(=O)CCn1c(=O)c2ccccc2n(CC(=O)Nc2ccc(Br)cc2F)c1=O,-12.3% (inactive)

row,SMILES,"activity change, negative = inhibition"
1,O=C(CSc1ncc(CO)n1Cc1ccc(Cl)cc1)NCc1ccc(F)cc1,0.963% (inactive)
2,CCCn1c2ccccc2c2cnn(CC(=O)NCCCN3CCCCC3CC)c(=O)c21 (stereo not drawn),5.34% (inactive) and -76.4% (active)
3,CCN(Cc1ccncc1)C(=S)Nc1ccccc1C,2.81% (inactive)
4,Cc1ccccc1CNC(=O)C(=O)NCC(c1cccs1)S(=O)(=O)c1cccs1 (stereo not drawn),-7.75% (inactive)
5,Cc1c(C(=O)NCc2ccccc2Br)oc2ccc3c(c12)C(=O)CC(C)(C)O3,-2.86% (inactive)
6,O=c1c2ccccc2nc(/C=C/c2ccc(F)cc2)n1-c1ccccc1O,-99.8% (active)
7,COc1ccccc1OC(=O)c1ccc(C)c(S(=O)(=O)N2CCOCC2)c1,2.56% (inactive)
8,COc1ccccc1C1CCN(C(=S)Nc2ccc(Br)cc2)CC1,2.47% (inactive)
9,CC1=C(C(=O)OCC(C)C)C(c2ccc(OCc3ccccc3)cc2)N2C(=O)CCSC2=N1 (stereo not drawn),14.9% (inactive)
10,Cc1cccc(OCCSc2nc3ccc(NC(=O)COc4ccccc4C)cc3s2)c1,-12.2% (inactive)
11,CC(=O)c1ccc(N2CCN(C3C(=O)c4ccccc4N3C(C)=O)CC2)cc1 (stereo not drawn),0% (inactive)
12,CCOC(=O)c1ccc(NC(=O)C2CC(=O)NC(=Nc3ccc(C)c(C)c3)S2)cc1 (stereo not drawn),-14.2% (inactive)
13,CCCNC(=S)N1CCC(NC(=O)C23CC4CC(CC(C4)C2)C3)CC1,20% (inactive)
14,CC/C(C)=N/Nc1nc2sc3c(c2c(=O)[nH]1)CC(C)(C)OC3,-10.6% (inactive)
15,COc1cccc(CNC(=O)C2CCN(S(=O)(=O)c3ccc4c(ccn4C)c3)CC2)c1,16.9% (inactive)
16,Cc1ccc(-n2c(SCC(=O)NCCC3=CCCCC3)nc3n[nH]c(C)c3c2=N)cc1Cl,-93.6% (active)
17,COc1ccccc1N(CC(=O)N/N=C(\C)c1ccccc1O)S(=O)(=O)c1ccc(C)cc1,-68.7% (active)
18,COc1ccc(C)cc1NC(=O)CN1c2cccc3cccc(c23)S1(=O)=O,-63.9% (active)
19,O=C(NCCc1ccccc1)c1cnc2sc(N3CCCC3)nn2c1=O,-22.6% (inactive)
20,COc1ccc(C(=O)N(Cc2ccccc2)c2ccc(C)cc2)cc1S(=O)(=O)N1CCOCC1,-15.2% (inactive)
21,CCC[C@H]1[C@H](NCC2CCCCC2)CC[C@@]23CCCN2C(=O)CCC[C@@H]13,-6.34% (inactive)
